# Screening data (PubChem)
# TDP1 cell CPT: growth inhibition of DT40 Tdp1-/-;hTDP1 cells with camptothecin (screen for TDP1 inhibitors); AID 686979; chicken DT40 Tdp1-/-;hTDP1 cells + 20 nM CPT, ATP luminescence, 48 h; Potency, µM (doses to about 46.2 µM), most hits filed as inhibitors; hit rate 12% among 420,000; also: nearly all actives have a fitted effect of over 55% in size
#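 Cell growth measured by CellTiter-Glo luminescence after a minimum 48 h, 37 C compound exposure with 20 nM CPT in Tdp1-knockout DT40 cells stably expressing hTDP1, seeded 400/well; qHTS titration format.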
# DT40 TDP1 no CPT: qHTS for Inhibitors of human tyrosyl-DNA phosphodiesterase 1 (TDP1): qHTS in cells in absence of CPT; DT40 Tdp1-/- hTDP1 cells, no CPT, ATP luminescence, 48 h; Potency, µM (series often up to 46.2 µM), usual class: inhibitors; hit rate 15% among 420,000; AID 686978, 2013; also: nearly all actives have a fitted effect of over 55% in size
#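 Chicken DT40 Tdp1-/- cells stably complemented with human TDP1 were seeded at 400 cells/well with DMSO in place of 20 nM camptothecin. After compound pinning, cells grew at least 48 hr at 37 °C; viability read by CellTiter-Glo luminescence.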
# TGFb inhibitor: blocks TGF-b signaling; HepG2 CAGA-GFP TGF-b/SMAD3 reporter, GFP fluorescence, 18 h; TGF-beta stimulated, 500 pg/mL final; Potency, µM (titrated, usually from 46.1 µM), usual class: inhibitors; hit rate 1.2% among 410,000; AID 588855; also: nearly all actives have a fitted effect of over 65% in size
#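 Read-out: total well GFP (ex488/em500-530) summed from mean per-cell fluorescence. Cells: HEPG2 CAGA-GFP, 1% FBS DMEM, 18 h at 37 degrees C with 500 pg/mL final TGF-beta. Unstimulated wells served as the full-inhibition control; stimulated DMSO wells = 0%.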
# S2 tox: reduces viability in counter-screen for ATXN expression inhibitors; AID 651635; hit rate 0.49% among 400,000; S2 cells (HEK-293 line with an ATXN2-luciferase reporter) viability, CellTiter-Fluor protease fluorescence, 24 h; Potency, µM (doses to about 56.7 µM), most hits filed as cytotoxic; also: nearly all actives have a fitted effect of over 40% in size
# ATXN2 expr inh: inhibitors of ATXN2 expression. HEK-293 ATXN2-luciferase reporter, luminescence, 24 h. Potency, µM (series often up to 57 µM), hits mostly inhibitors. hit rate 0.72% among 360,000. AID 1745845; also: nearly all actives have a fitted effect of over 55% in size
#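 ATXN2-luciferase reporter cells (luciferase flanked by upstream and downstream ATXN2 gene portions) were treated 24 h at 37 °C with compounds at up to 57 uM. SteadyGlo luminescence gave expression; GF-AFC fluorescence gave viability.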
# HepG2 tox: counter-screen for TGF-b inhibitors: cytotoxicity in HepG2 cells. HepG2 CAGA-GFP viability, ATP luminescence, 18 h. Potency, µM (top dose mostly 46.1 µM), most hits filed as cytotoxic. hit rate 0.76% among 410,000
#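 CellTiter-Glo luminescence gave cytotoxicity after 18 hours at 37 degrees C. The cells were HepG2 CAGA-GFP in 1% FBS DMEM, stimulated with 500 pg/mL TGF-beta after compound addition. %Activity was normalised to no-cell wells (complete cell-killing) and DMSO (no toxicity), and curves were fitted and classified.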
# A number is an active result; 0 = inactive; ? = inconclusive; - = no result given; [ ] = dose if it differs, or a comment. An excerpt weighted towards active compounds, which were near 17% of everything screened. Calls follow the shape of the dose curve; as a rule, active = well fitted curve in the direction sought with a large enough effect; inconclusive = small, poorly fitted or top-dose-only effect, or another doubt; inactive = no such curve, though single readings can be large; an effect the other way counts as inactive or inconclusive.
SMILES,TDP1 cell CPT,DT40 TDP1 no CPT,TGFb inhibitor,S2 tox,ATXN2 expr inh,HepG2 tox
COc1ccc(C(=O)NC(=S)Nc2cccc3nc(C)ccc23)cc1OC,?,21µM,0,0,0,0
O=C(c1cccnc1)N1c2ccccc2Sc2ccccc21,15µM,15µM,0,0,0,0
O=C(CSc1nc2c([nH]c3ccccc32)c(=O)n1-c1ccccc1F)Nc1cccc(Cl)c1,?,21µM,?,-,-,0
C=CCC[C@H](Cc1ccc(F)cc1)C(=O)O[C@H](CNC(=O)[C@@H](CC=C)CC(=O)N(CCO)Cc1ccccc1)c1ccccc1,?,23µM,?,22µM,?,0
CN(C)C(=O)c1ccc(-c2cncnc2N(C)Cc2ccco2)cc1,0,0,-,-,-,-
CCOC(=O)c1ccc(NC(=O)c2oc3c(c2C)-c2nn(Cc4ccccc4Cl)cc2CC3)cc1,21µM,21µM,0,-,-,0
CN1CCC(N(C)C(=O)CNC(=O)c2ccc(C(C)(C)C)cc2)CC1,0,0,0,0,0,0
COc1cccc(C(C)NC(=O)Nc2ccccc2Cl)c1 (stereo not given),20.6µM,?,0,0,0,0
CCCCOc1ccc(C(=O)Nc2ccc(CN3CCOCC3)cc2)cc1,13µM,?,0,0,0,0
CCc1ccccc1NC(=O)Nc1cc(C(=O)NCc2ccc(C)cc2)ccc1N1CCCC1,?,?,0,0,0,0
CCOc1ccc(CNC(=O)c2cc(=O)[nH]c3ccc(S(=O)(=O)N4CCCC4)cc23)cc1,0,0,0,-,-,0
O=C(NC1CCCCC1)N(CCN1CCOCC1)Cc1cc2cc3c(cc2[nH]c1=O)OCCO3,13µM,?,0,0,0,0
Cc1nc(-c2ccc(F)cc2)sc1CCNC(=O)c1ccccc1,15µM,23µM,0,0,0,0
COc1ccccc1/C=N/NC(=O)c1ccc(-c2ccccc2)cc1,20.6µM,?,0,0,0,0
COc1cc(-c2noc(C)c2C#Cc2ccc(N)cc2)cc(OC)c1OC,0.82µM,0.517µM,10µM,?,0,0
CC(=O)c1cccc(-c2ccnc3c2CC(C(=O)Nc2cccc(N(C)C)c2)O3)c1 (stereo not given),?,?,0,?,0,0
Cc1c(C(=O)NN2CCCCC2)nn(-c2ccc(Cl)cc2Cl)c1-c1ccc(Cl)cc1,?,18.8µM,-,0,?,-
COc1cccc(-c2c(C(=O)N/N=C(\C)c3ccc(Cl)s3)nnn2-c2nonc2N)c1,0,0,0,0,0,0
O=C(Nc1ccc(OC(F)(F)F)cc1)Nc1cccc([N+](=O)[O-])c1,2.91µM,4.11µM,?,15.8µM,?,7.94µM
COc1cc(-c2nc(S(=O)(=O)c3ccc(C)cc3)c(N3CCOCC3)o2)cc(OC)c1OC,11.6µM,9.2µM,0,0,0,0
Cc1cc[n+](C2CCCCC2)c2ccccc12,?,?,0,-,-,0
Cc1ccc(C)n1-c1nnc(N2CCC(C(=O)NCCCN3CCN(C)CC3)CC2)s1,26µM,?,0,0,0,0
O=C(COc1ccc(Cl)cc1)NNC(=O)c1ccccn1,?,?,0,?,?,0
Cc1cc2ncn(/N=C/c3ccc([N+](=O)[O-])o3)c2cc1C,13µM,12.6µM,2.51µM,0,?,12.6µM
S=C(NCc1cccnc1)Nc1cccc2ccccc12,0,?,0,0,0,0
SMILES,TDP1 cell CPT,DT40 TDP1 no CPT,TGFb inhibitor,S2 tox,ATXN2 expr inh,HepG2 tox
CCN(CC)c1ccc(NC(=O)C2CC(=O)N(Cc3ccccc3)C2)cc1 (stereo not given),?,11.6µM,0,0,0,0
COc1cc(CNc2ncnc3c2ncn3[C@H]2CN(Cc3ccc(-c4ccccc4)cc3)C[C@@H](CO)O2)cc(OC)c1OC,8.2µM,12µM,?,?,?,0
CCCN(C(=O)c1cccc(S(=O)(=O)N2CCN(C)CC2)c1)c1c(N)n(Cc2ccccc2)c(=O)[nH]c1=O,0,0,0,?,0,0
CC(C)(CNC(=O)CC1C(=O)NCCN1Cc1cccc(F)c1)N1CCOCC1 (stereo not given),0,0,0,0,0,0
CC1CCN(CC(=O)Nc2ccc(N3CCCCCC3)cc2)CC1,?,?,0,0,0,0
CCOC(=O)C1=C(C)NC(C)=C(C(=O)OCC)C1c1ccc(Br)o1,9.2µM,23µM,?,0,0,0
CSc1cccc(Nc2cc(C(=O)NCCCN(Cc3ccccc3)C(C)C)c3ccccc3n2)c1,5.8µM,4.61µM,?,?,25.1µM,10µM
CSc1ccc(Cl)c(C(=O)NNC(=O)c2csc(N3CCOCC3)n2)c1,0,0,0,0,0,0
CCCCOc1ccc(CSC(=N)N)cc1Cl,15µM,18µM,?,?,25µM,0
CC(C)Oc1cccc(C(=O)C2CCCN(Cc3cccn3-c3cccnc3)C2)c1 (stereo not given),?,13µM,?,?,?,0
CC1(C)CC(=Cc2ccccc2[N+](=O)[O-])C(=O)c2ccccc21,0,16µM,0,?,-,0
OCCNc1nc(NCc2ccccc2)c2ccccc2n1,?,?,0,0,?,0
CC(C)(CO)NC(=O)c1ccc2c(c1)C(=O)c1ccccc1-2,0,18.4µM,0,0,0,0
COc1ccccc1OS(=O)(=O)c1ccc(NC(C)=O)cc1,0,0,0,0,0,0
Cc1ccc(N(C)S(=O)(=O)c2cccc(C(=O)OCC(=O)N(C)Cc3ccccc3)c2)cc1,?,?,0,?,-,0
Cc1[nH]c2ccccc2c1/C=C/c1cnc2ccccc2n1,?,12.6µM,0,-,-,0
COCCNC(=O)c1oc2ccc3c(c2c1C)C(O)CC(C)(C)O3 (stereo not given),0,0,0,0,0,0
C=CC[C@@H](CC(=O)N[C@H](CO)Cc1ccccc1)C(=O)N[C@H](C)COC(=O)[C@@H](CC=C)CC(=O)OC(C)(C)C,?,?,0,0,0,0
O=C(CN1Cc2ccccc2OC(c2ccsc2)C1)NCC1OCCc2ccccc21 (stereo not given),0[9.04 µM],0,-,0,-,-
